The values below come from PubChem BioAssay (NCATS).

Test [1] in a line: Quantitative High-Throughput drug screen in 47 multiple myeloma cell lines against the NCATS MIPE library collection: OCIMY5_PLB cell viability assay (AID 1918988). Note: potency is the fitted concentration of half-maximal effect; nearly all actives have a fitted effect of over 65% in size. The method, boiled down:
(§1)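 MIPE 4.0 approved/investigational drugs; 500 cells/well; 48 h 37 °C humidified 5% CO2; CTG luminescence readout; DMSO = 100%, media = 0% viability.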

Test [2] can be described thus: Quantitative High-Throughput drug screen in 47 multiple myeloma cell lines against the NCATS MIPE library collection: OPM1_PLB cell viability assay (AID 1918989). Note: nearly all actives have a fitted effect of over 40% in size. Note: potency is the fitted concentration of half-maximal effect. The method, boiled down:
as §1

Test [3] in a line: Quantitative High-Throughput drug screen in 47 multiple myeloma cell lines against the NCATS MIPE library collection: SKMM1_PLB cell viability assay (AID 1919863). Note: nearly all actives have a fitted effect of over 35% in size. Note: potency is the fitted concentration of half-maximal effect. The conditions noted are these: SKMM1 myeloma viability, CellTiter-Glo ATP, 48 h; viability: stronger effect = lower value. The method, boiled down: as §1
(In general: In ATP-based viability assays light output follows the ATP content of the culture.)

Test [4] is described as follows: Quantitative High-Throughput drug screen in 47 multiple myeloma cell lines against the NCATS MIPE library collection: U266_ATCC cell viability assay (AID 1919864).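 For viability (% of DMSO control): 0% = media-only wells without cells and 100% = DMSO-only wells.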 Note: nearly all actives have a fitted effect of over 35% in size. Note: potency is the fitted concentration of half-maximal effect. An outline of the steps:
as §1

Test [5] in a line: Quantitative High-Throughput drug screen in 47 multiple myeloma cell lines against the NCATS MIPE library collection: PE2_PLB cell viability assay (AID 1919869). Note: nearly all actives have a fitted effect of over 35% in size. Note: potency is the fitted concentration of half-maximal effect. The method, boiled down: as §1
The nature of test [6]: Quantitative High-Throughput drug screen in 47 multiple myeloma cell lines against the NCATS MIPE library collection: OPM2_DSMZ cell viability assay (AID 1919872). Note: nearly all actives have a fitted effect of over 30% in size. Note: potency is the fitted concentration of half-maximal effect. The method, boiled down: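 Primary qHTS used for cherry-picking: cells at 500/well, library compounds for 48 h (37C, 5% CO2), luminescent ATP assay.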
Test [7] can be described thus: Quantitative High-Throughput drug screen in 47 multiple myeloma cell lines against the NCATS MIPE library collection: KMS11_JCRBsus cell viability assay (AID 1919873). Note: nearly all actives have a fitted effect of over 50% in size. Note: potency is the fitted concentration of half-maximal effect. The method, boiled down:
as §1

Test [8] in a line: qHTS for identification of novel therapeutic agents for treatment of microphthalmiaassociated transcription factor (MiT) renal cell carcinoma (RCC) (AID 1963991; calls by dose curve; note: potency is the fitted concentration of half-maximal effect). The conditions noted are these: CellTiter-Glo, 48 h; for z-score: stronger effect = lower value. The method, boiled down: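 Curves over 11 concentrations were fitted to CellTiter-Glo luminescence, scaled between empty wells (0%) and DMSO (100%) viability. Cells were UOK109, UOK124 and UOK145 TFE3-fusion RCC lines at 500/well, exposed 48 hours at 37 C.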
In general terms: Quantitative high-throughput screening tests each substance at several concentrations.

The nature of test [9]: Quantitative High-Throughput drug screen in 47 multiple myeloma cell lines against the NCATS MIPE library collection: XG6_PLB cell viability assay (AID 1919865). Note: nearly all actives have a fitted effect of over 40% in size. The method, boiled down:
as §1

The nature of test [10]: Quantitative High-Throughput drug screen in 47 multiple myeloma cell lines against the NCATS MIPE library collection: XG1_PLB cell viability assay (AID 1919866). Note: nearly all actives have a fitted effect of over 35% in size. An outline of the steps: as §1
The nature of test [11]: Quantitative High-Throughput drug screen in 47 multiple myeloma cell lines against the NCATS MIPE library collection: VP6_DJ cell viability assay (AID 1919867). Note: nearly all actives have a fitted effect of over 40% in size. Note: potency is the fitted concentration of half-maximal effect. An outline of the steps: as §1
Test [12] is described as follows: Quantitative High-Throughput drug screen in 47 multiple myeloma cell lines against the NCATS MIPE library collection: PCM6_Riken cell viability assay (AID 1919870). Note: nearly all actives have a fitted effect of over 30% in size. Note: potency is the fitted concentration of half-maximal effect. The method, boiled down: as §1
A short description of test [13]: Quantitative High-Throughput drug screen in 47 multiple myeloma cell lines against the NCATS MIPE library collection: RPMI8226_ATCC cell viability assay (AID 1919871). Note: nearly all actives have a fitted effect of over 30% in size. Note: potency is the fitted concentration of half-maximal effect. The method, boiled down: as §1
Test [14] in a line: Quantitative High-Throughput drug screen in 47 multiple myeloma cell lines against the NCATS MIPE library collection: KMS28BM_JCRB cell viability assay (AID 1919874). Note: nearly all actives have a fitted effect of over 35% in size. Note: potency is the fitted concentration of half-maximal effect. The method, boiled down:
as §1

The nature of test [15]: qHTS drug screen for cell cycle checkpoint inhibitors in PARPi-resistant BRCA-mutant ovarian cancer cell lines. (AID 1963452; calls by dose curve). The conditions noted are these: PEO1/OlaR viability, CellTiter-Glo luminescence, 96 h, stronger effect = lower value. An outline of the steps: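 PEO1, PEO4 and PEO1/OlaR ovarian cancer cells, 600 per well, exposed 96 h at 37C to a dilution series. Viability read by CellTiter-Glo luminescence, normalized to DMSO and empty wells; activity summarized as Z-AUC.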

The nature of test [16]: Quantitative High-Throughput drug screen in 47 multiple myeloma cell lines against the NCATS MIPE library collection: OCIMY7_PLB cell viability assay (AID 1918987). Note: potency is the fitted concentration of half-maximal effect; nearly all actives have a fitted effect of over 65% in size. The method, boiled down: as §1
Test [17] is described as follows: Quantitative High-Throughput drug screen in 47 multiple myeloma cell lines against the NCATS MIPE library collection: UTMC2_PLB cell viability assay (AID 1919868).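 For viability (% of DMSO control): 100% = DMSO-only wells and 0% = media-only wells without cells.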 Note: nearly all actives have a fitted effect of over 55% in size. Note: potency is the fitted concentration of half-maximal effect. The conditions noted are these: CellTiter-Glo ATP luminescence, 48 h; viability (% of DMSO control): at 45.8 µM (top of the series) unless noted. The method, boiled down: as §1
Where [18] appears, read: TFE3-RCC UOK109 viability, measured here: UOK109 Z-AUC.
[19] abbreviates: TFE3-RCC viability, measured here: UOK124 Z-AUC.
Setting [20] is: TFE3-RCC viability, measured here: UOK145 Z-AUC.
Setting [21] is: measured here: PEO1 parental Z-AUC.

Results filed as inconclusive are left out. Active and inactive are the calls of the source. Unless noted, calls come from the whole dose curve; as a rule, active = well fitted cell-killing curve with a large enough effect; inconclusive = small, poorly fitted or top-dose-only effect, or effect the other way; inactive = no such curve, though single readings can be large or run the other way.

With `Cc1cccc(C=NNc2cc(N3CCOCC3)nc(OCCc3ccccn3)n2)c1`, the Potency in test [1] is 23.5 µM (active); in test [2], 4.18 µM (active); in test [3], 16.6 µM (active); in test [4] it was 6.62 µM (active); in test [5], 18.7 µM (active); in [6], 6.62 µM (active). Besides, the Potency was 2.64 µM (active) in [7] and 0.118 µM (active) in test [8] (TFE3-RCC UOK109 viability, active = Z-AUC below -0.8 in all three lines). Also, the z-score in [8] (setting [18]) was -0.897; in [8] (setting [19]), -1.42; in [8] (setting [20]) it was -0.962.

Regarding `CN(C)c1nc(Cc2ccc(NC(=O)c3ccc4ccccc4c3)cc2)nc(Cl)c1CC(=O)O`, in test [1], the Potency is 1.66 µM (active). Also, the Potency result in [2], in test [4], in [9], in test [10], in [11] and in test [5] was “inactive” each time. The Potency result in test [12], in test [13], in test [6] and in test [14] was “inactive” throughout. For the same molecule, the z-score in test [8] (setting [18]) turned out to be 0.743; in [8] (setting [19]) it was 0.693; in test [8] (setting [20]), 0.756.

On to `CS(=O)(=O)N1CCN(Cc2cc3nc(-c4cccc5[nH]ncc45)nc(N4CCOCC4)c3s2)CC1`, for which the Potency in [13] was 0.264 µM (active). For the same molecule, the Z-AUC in [15] is 0.0585 (inactive); in [15] (setting [21]) it was 0.321; in test [15] (measured here: PEO4 Z-AUC), 0.781.

In the case of `COc1cc(C(C)C)c2c(c1)S(=O)(=O)N(COc1cc(=O)n3cccc(OCCN4CCCCC4)c3n1)C2=O`, the Potency in test [16] was 11.8 µM (active); in test [2], 23.5 µM (active); in [11], 16.6 µM (active); in test [17], 26.4 µM (active); in test [5], 18.7 µM (active); in [12], 18.7 µM (active). In addition, the Potency entry in test [13] and in test [6] was “inactive” throughout. Also, the Z-AUC was 1.15 (inactive) in [15], 1.06 in test [15] (setting [21]) and 0.892 in test [15] (measured here: PEO4 Z-AUC).

In the case of `CN(C)CC(C)(C)CNc1nn2c(-c3ccccc3)nnc2cc1C1CCC1`, the Potency in [11] is 10.5 µM (active); in test [17], 1.05 µM (active); in test [5], 11.8 µM (active). In addition, the Potency result in test [13], in [6] and in [7] was “inactive” each time. Moreover, the figures for the Z-AUC in test [15], in [15] (setting [21]) and in test [15] (measured here: PEO4 Z-AUC) were 0.384 (inactive), 0.768 and 0.988, respectively.

Usually viability stands for a read-out of living cells in per cent, often relative to untreated cells. In the case of `O=C(O)Cn1nnc(-c2cc(N3CCC(Oc4cc(F)ccc4Br)CC3)no2)n1`, the Potency entry in [2], in test [4], in test [9], in test [11], in test [5] and in test [12] was “inactive” each time. For the same molecule, the Potency result in test [13], in [6], in [7] and in test [14] was “inactive” in each case. For the same molecule, the viability in [3] is 126% (inactive). Also, the Z-AUC in [15] is -0.81 (inactive); in test [15] (setting [21]) it was -0.799; in test [15] (measured here: PEO4 Z-AUC) it was -1.41. Besides, the z-score was 0.654 in [8] (setting [18]), 0.371 in [8] (setting [19]) and 1.36 in test [8] (setting [20]).

Regarding `Cc1ccc2nc(NC(=O)CSc3nc4c(c(=O)n3-c3ccccc3)SCC4)sc2c1`, the Potency is 16.6 µM (active) in [2]; 11.8 µM (active) in [3]; 20.9 µM (active) in test [4]; 9.35 µM (active) in test [11]; 9.35 µM (active) in [5]; 16.6 µM (active) in test [13]. Further, the Potency in [6] is 20.9 µM (active); in [7], 8.33 µM (active); in [14], 9.35 µM (active). Besides, the Potency result in test [17] is “inactive”. Also, the Z-AUC was 1.55 (inactive) in [15], 1.46 in test [15] (setting [21]) and 1.44 in [15] (measured here: PEO4 Z-AUC).
